Reference: the supplement of paper PMC3545927
The list shows a part of the results. The hit rate among all sequences tested is not known here.

Molecular target: furin, P09958
Experiment: furin cleavage Z-score vs untreated control; higher = more cleavage, active = 3.5 or more, inactive = 1 or less, 8 variable residues between constant flanks
In short: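 The cleavage Z-score was derived for purified furin acting on 8-mer peptides held on magnetic beads and fused to a cDNA oligonucleotide. Digests lasted 7.5, 15 or 30 min at 1:10 enzyme:substrate in 50 mM HEPES pH 7.5 with CaCl2 and NaCl. Sequencing counts of released DNA, log-transformed against furin-free reactions, were lowess-adjusted and scaled by median absolute deviation.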

Chain of furin, P09958 (P09958 whole entry): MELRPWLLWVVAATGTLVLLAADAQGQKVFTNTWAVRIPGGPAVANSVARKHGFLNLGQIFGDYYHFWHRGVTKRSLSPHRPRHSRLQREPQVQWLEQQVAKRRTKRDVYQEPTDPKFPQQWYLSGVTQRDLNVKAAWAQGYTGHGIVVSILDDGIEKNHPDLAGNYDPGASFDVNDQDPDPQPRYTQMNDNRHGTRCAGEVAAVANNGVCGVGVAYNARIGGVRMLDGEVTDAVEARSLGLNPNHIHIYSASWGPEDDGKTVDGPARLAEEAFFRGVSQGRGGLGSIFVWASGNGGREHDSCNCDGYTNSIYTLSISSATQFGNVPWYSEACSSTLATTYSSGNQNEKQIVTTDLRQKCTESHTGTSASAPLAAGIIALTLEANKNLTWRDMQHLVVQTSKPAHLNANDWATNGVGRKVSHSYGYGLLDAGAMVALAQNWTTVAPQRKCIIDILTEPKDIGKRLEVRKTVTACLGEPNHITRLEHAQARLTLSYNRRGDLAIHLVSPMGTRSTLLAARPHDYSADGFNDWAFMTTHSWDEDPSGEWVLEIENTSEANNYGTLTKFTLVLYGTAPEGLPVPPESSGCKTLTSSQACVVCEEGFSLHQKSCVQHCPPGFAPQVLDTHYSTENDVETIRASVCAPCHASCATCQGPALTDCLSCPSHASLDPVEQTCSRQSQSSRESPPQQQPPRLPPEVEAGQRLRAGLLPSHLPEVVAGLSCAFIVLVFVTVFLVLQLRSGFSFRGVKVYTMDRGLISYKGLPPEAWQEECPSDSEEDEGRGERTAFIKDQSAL

B1: HC429 (peptide)
chain: CAFVLNNTRPAGNASASA
furin cleavage Z-score (7.5 min): -0.02 (inactive)
furin cleavage Z-score (15 min): 0.46 (inactive)
furin cleavage Z-score (30 min): -0.424 (inactive)

B2: FS-1995 (peptide)
chain: CARARRRTPTAGNASASA
furin cleavage Z-score (7.5 min): 0.355 (inactive)
furin cleavage Z-score (15 min): 2.75
furin cleavage Z-score (30 min): 0.804 (inactive)

B3: FS-2889 (peptide)
chain: CARARRRSAEAGNASASA
furin cleavage Z-score (7.5 min): 2.93
furin cleavage Z-score (15 min): 2.98
furin cleavage Z-score (30 min): 4.07 (active)

B4: FS-2203 (peptide)
chain: CARARRSMDEAGNASASA
furin cleavage Z-score (7.5 min): 10.2 (active)
furin cleavage Z-score (15 min): 11.1 (active)
furin cleavage Z-score (30 min): 8.05 (active)

B5: FS-288 (peptide)
chain: CARARRLRREAGNASASA
furin cleavage Z-score (7.5 min): 12.9 (active)
furin cleavage Z-score (15 min): 12.3 (active)
furin cleavage Z-score (30 min): 9.18 (active)

B6: FS-291 (peptide)
chain: CARRLRARREAGNASASA
furin cleavage Z-score (7.5 min): 9.55 (active)
furin cleavage Z-score (15 min): 8.95 (active)
furin cleavage Z-score (30 min): 6.29 (active)

B7: FS-2071 (peptide)
chain: CARRLREAVQAGNASASA
furin cleavage Z-score (7.5 min): 0.989 (inactive)
furin cleavage Z-score (15 min): -0.0587 (inactive)
furin cleavage Z-score (30 min): 2.28

B8: FS-2887 (peptide)
chain: CARARKLADEAGNASASA
furin cleavage Z-score (7.5 min): 0.23 (inactive)
furin cleavage Z-score (15 min): -0.74 (inactive)
furin cleavage Z-score (30 min): -2.19 (inactive)

B9: HC981 (peptide)
chain: CAVTKYIMTCAGNASASA
furin cleavage Z-score (7.5 min): -0.549 (inactive)
furin cleavage Z-score (15 min): -0.794 (inactive)
furin cleavage Z-score (30 min): 0.2 (inactive)

B10: HC2375 (peptide)
chain: CAEVPCHHPSAGNASASA
furin cleavage Z-score (7.5 min): 0.748 (inactive)
furin cleavage Z-score (15 min): 1.23
furin cleavage Z-score (30 min): 0.223 (inactive)

B11: HC1198 (peptide)
chain: CAAPNYTFALAGNASASA
furin cleavage Z-score (7.5 min): -1.92 (inactive)
furin cleavage Z-score (15 min): -0.299 (inactive)
furin cleavage Z-score (30 min): -0.368 (inactive)

B12: HC1546 (peptide)
chain: CAGDPPQPEYAGNASASA
furin cleavage Z-score (7.5 min): -0.406 (inactive)
furin cleavage Z-score (15 min): -0.628 (inactive)
furin cleavage Z-score (30 min): 0.347 (inactive)
